From PubChem BioAssay (NCATS)
Results filed as inconclusive are left out. Values without a mark were called inactive. Calls come from the whole dose curve; as a rule, active = well fitted activation curve with a large enough effect; inconclusive = small, poorly fitted or top-dose-only effect; inactive = no such curve, though single readings can be large or run the other way.

The compounds below were run against Cellular tumor antigen p53 (Homo sapiens) (UniProt P04637) (assay: Primary qHTS for small molecule compounds that upregulate eGFP-tagged delta133p53alpha (in N-terminal) cells. (AID 2060322;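 note: series mostly up to about 56 µM; 0% = DMSO vehicle and 100% = reference activator; nearly all actives have a fitted effect of over 75% in size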)). Settings: NCI-H358 eGFP-delta133p53alpha fluorescence, 24 h; activation: hits give high values.
Chain of Cellular tumor antigen p53 (Homo sapiens) (P04637 whole entry, looked up): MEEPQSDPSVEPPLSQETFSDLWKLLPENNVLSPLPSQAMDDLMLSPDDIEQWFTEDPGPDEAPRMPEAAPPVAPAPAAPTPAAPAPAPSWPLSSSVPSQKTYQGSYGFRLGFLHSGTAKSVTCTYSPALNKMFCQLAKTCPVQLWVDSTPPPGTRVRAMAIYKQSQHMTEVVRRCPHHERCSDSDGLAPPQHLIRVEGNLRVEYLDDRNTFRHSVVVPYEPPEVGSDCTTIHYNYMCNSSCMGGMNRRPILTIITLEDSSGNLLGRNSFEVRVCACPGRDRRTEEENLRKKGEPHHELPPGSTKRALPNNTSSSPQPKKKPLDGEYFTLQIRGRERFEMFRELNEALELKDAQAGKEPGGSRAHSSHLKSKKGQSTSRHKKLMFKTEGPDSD
Procedure, shortened: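 NCI-H358 cells pre-induced 24 h with 10 ng/ml doxycycline to express N-terminal eGFP-delta133p53alpha, then dosed 24 h at 37C without doxycycline; fixed, Hoechst-stained, GFP intensity by laser scanning cytometry, normalized to DMSO (0%) and 57.5 uM 5-azacytidine (100%).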

Compound	activation [%]
O=C1CCCc2c(O)cccc21	-14.1
CN(C)CCCSc1ccccc1NC(=O)/C=C/c1ccccc1	-10
CCCC(=O)O[C@]1(C(=O)CC)CC[C@H]2[C@@H]3CCC4=CC(=O)CC[C@]4(C)[C@H]3[C@@H](O)C[C@@]21C	-20.9
CNc1c2c(nn1C)CCCC2	-18.4
C[C@@H](O)[C@H]1C(=O)N2C(C(=O)O)=C(S[C@@H]3CN[C@H](C(=O)N(C)C)C3)[C@H](C)[C@H]12	7.34
O=C(C1CCCCC1)N1CC(=O)N2CCCc3ccccc3C2C1 (centres undefined)	4.18
CCCCN(CCCC)CC(O)c1cc(Cl)cc2c1-c1ccc(Cl)cc1C2=Cc1ccc(Cl)cc1 (centres undefined)	12
Cc1ccc(CCn2c3c(c4cc(Cl)ccc42)CN(C)CC3)cn1	-20.9
CC(=O)NCc1c(I)c(NC(C)=O)c(I)c(C(=O)O)c1I	16.4
C[C@]12CCC(=O)C=C1[C@@H]1CC1[C@H]1[C@H]3[C@@H]4C[C@H]4[C@@]4(CCC(=O)O4)[C@@]3(C)CC[C@H]12 (some centres undefined)	8.34
COC(=O)[C@@H]1[C@H]2C[C@@H]3c4[nH]c5ccccc5c4CCN3C[C@@H]2CC[C@@H]1O	21.4
CC(=O)Oc1ccc(C2(c3ccc(OC(C)=O)cc3)C(=O)Nc3ccccc32)cc1	-31.1
CCOC(=O)NNc1ccc(N(CC)CC(C)O)nn1 (centres undefined)	15.1
O=C(O)CCCC[P+](c1ccccc1)(c1ccccc1)c1ccccc1	20.9
